Assay results as given in PubChem BioAssay (NCI).
The panel holds about 83,000 compounds, 20% with a hit somewhere; the sample as a whole holds those more often.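 Assay: single dose, 48 h. Readout: percent growth (0 = no net growth; negative = cell death). Active: <10.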 Values without a mark were called inactive. Calls of active or inactive are those of the source.

Key:
Assay in all cases: NCI-60 one-dose screen, 48 h (100 = growth as untreated, 0 = no growth, -100 = all killed)
NCI-H23 lung = conditions: 10 µM unless noted
NCI-H226 lung = conditions: 10 µM unless noted
NCI-H322M lung = conditions: 10 µM unless noted
HOP-62 NSCLC = conditions: 10 µM unless noted
NCI-H460 lung = conditions: 10 µM unless noted
HOP-92 NSCLC = conditions: 10 µM unless noted
NCI-H522 lung = conditions: 10 µM unless noted
A549/ATCC NSCLC = conditions: 10 µM unless noted
786-0 renal = conditions: 10 µM unless noted
COLO 205 colon = conditions: 10 µM unless noted
DU-145 prostate = conditions: 10 µM unless noted
K-562 leukemia = conditions: 10 µM unless noted
MALME-3M melanoma = conditions: 10 µM unless noted
MDA-MB-231 breast = conditions: 10 µM unless noted
RXF 393 renal = conditions: 10 µM unless noted
SF-268 CNS = conditions: 10 µM unless noted
SF-295 CNS = conditions: 10 µM unless noted
SF-539 CNS = conditions: 10 µM unless noted
UACC-257 melanoma = conditions: 10 µM
M14 melanoma = conditions: 10 µM unless noted

Row | Structure (SMILES) | growth (NCI-H23 lung) | growth (NCI-H226 lung) | growth (NCI-H322M lung) | growth (HOP-62 NSCLC) | growth (NCI-H460 lung) | growth (HOP-92 NSCLC) | growth (NCI-H522 lung) | growth (A549/ATCC NSCLC) | growth (786-0 renal) | growth (COLO 205 colon) | growth (DU-145 prostate) | growth (K-562 leukemia) | growth (MALME-3M melanoma) | growth (MDA-MB-231 breast) | growth (RXF 393 renal) | growth (SF-268 CNS) | growth (SF-295 CNS) | growth (SF-539 CNS) | growth (UACC-257 melanoma) | growth (M14 melanoma)
1 | Nc1c(C(=O)c2ccccc2)sc2nc(-c3cnccn3)cc(-c3cccs3)c12 | 104% | 95.8% | 100% | 97.6% | 103% | 106% | 96.8% | 102% | 106% | 108% | 106% | 99.4% | 104% | 92.7% | 108% | 97.8% | 105% | 95.2% | 103% | 97.4%
2 | O=C(CCCCCCN1CC(=O)N2[C@@H](c3cccc(Br)c3)c3[nH]c4ccccc4c3C[C@H]2C1=O)NO | 43.1% | 91.7% | 42.2% | 30.2% | 26.4% | 2% (active) | 8.55% (active) | 59.4% | 46.6% | 7.27% (active) | 24.2% | 15.5% | 29.3% | 11.7% | -16.7% (active) | 24.9% | 15.6% | 32.2% | 44.9% | 27.4%
3 | O=C1c2c(c3c4cccnc4[nH]c3c3ccc4ccccc4c23)C(=O)N1CCN1CCCCC1 | 29.3% | 64.6% | 69.6% | 36.6% | 12.5% | 70.4% | 63% | 46.8% | 52.6% | 69.4% | 41.7% | 40.5% | 77% | 96% | 70.5% | 43.2% | 28.5% | 54.2% | 94% | 45.8%
4 | O=C(Nc1cccc(-c2nc(-c3ccc(NC(=O)c4cccnc4)cc3Cl)no2)c1)Nc1ccc(NC(=O)C2CC2)c(C(F)(F)F)c1 | -68.6% (active) | -55.9% (active) | -30.7% (active) | -47.8% (active) | -77.7% (active) | -68.1% (active) | -43.6% (active) | 7.02% (active) | -47.5% (active) | -55.3% (active) | -26.1% (active) | 1.44% (active) | -78.6% (active) | -59.5% (active) | -82% (active) | -23.2% (active) | -81.1% (active) | -86.9% (active) | -45.5% (active) | -53.3% (active)
5 | COc1ccc(-c2nnc(SCc3ccc(O)c4ncccc34)o2)cc1 | 38.2% | 63.7% | 49.3% | 32.2% | 14.9% | -2.2% (active) | 27.2% | 41.2% | 38.2% | 102% | 32.7% | 16.3% | 50% | 52.1% | 60.2% | 30.9% | 15.6% | 27.2% | 28.3% | 31.4%
6 | CCNCc1c(-c2cccc(OC(F)(F)F)c2)[nH]c2ccc(N3CCCC3)cc2c1=O | 24.9% | 37.1% | 30.3% | 29.2% | 8.9% (active) | 43.4% | 32.5% | 40.2% | 28.2% | 17.9% | 15% | 6.77% (active) | 39.5% | 20% | -9.04% (active) | 45.1% | 3.08% (active) | 2.73% (active) | 62.2% | -0.303% (active)
7 | Cc1ccc(NC(=O)N[C@@H](Cc2cc(F)cc(F)c2)C(=O)NC2C(=O)N3CCC[C@H]3C(=O)N3CCCC[C@H]3C(=O)N[C@@H](C)C(=O)N3C[C@H](C)C[C@H]3C(=O)O[C@H]2C)c(F)c1 (stereo not given in full) | 35.2% | 1.32% (active) | 52.7% | 33.8% | 15.3% | 4.3% (active) | 19.7% | 26.1% | 40.7% | -33.3% (active) | 25.7% | 20.2% | 44.3% | 34.6% | -7.39% (active) | 34.9% | 9.62% (active) | 39.2% | 16.9% | 23%
